Experiment [1] has as its target PGR (gene 5241) (UniProt P06401). Put plainly: TOX21_PR_BLA_Followup_Antagonist_ratio: Tox21 HEK293 Progesterone Receptor (PR) Antagonism Beta-lactamase Follow-Up Assay, Ratio (AID 2283934). An outline of the steps:
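HEK293T PR-UAS-bla, 2% CS-FBS; 6 hr plating, then cpd + R5020 (1 nM final), 16 hr 37C/5% CO2. B/G FRET substrate 2 h RT. Ratio ch2/ch1 vs DMSO; CellTiter-Glo viability multiplexed, autofluorescence checked.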

Experiment [2] in a line: TOX21_PR_BLA_Followup_Agonist_viability: Viability Assessment in the Tox21 HEK293 Progesterone Receptor (PR) Agonism Beta-lactamase Follow-Up Assay (AID 2283935).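 Also: cells exposed to compound for 16 hr at 37 °C; signal loss means lower viability so actives are cytotoxic.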 An outline of the steps: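 HEK293T PR-UAS-bla, 3,000 cells/well, 2% CS-FBS; 6 hr pre-incubation; cpd in DMSO, 16 hr 37C; LiveBLAzer 2 hr RT, then CellTiter-Glo 30 min RT, luminescence. Decrease = lost viability.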

A short description of experiment [3]: TOX21_PR_BLA_Followup_Antagonist_viability: Viability Assessment in the Tox21 HEK293 Progesterone Receptor (PR) Antagonism Beta-lactamase Follow-Up Assay (AID 2283936).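 Also: hits lower the luminescence signal meaning cytotoxicity.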 An outline of the steps:
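PR-UAS-bla HEK293T cells (3,000/well, 2% charcoal-stripped FBS) given compound plus R5020 agonist, 16 h at 37C. CellTiter-Glo added after bla read, 30 min at room temperature; luminescence loss indicates cytotoxicity.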

The target in experiment [4] is PGR (gene 5241) (UniProt P06401). Put plainly: TOX21_PR_LUC_Followup_Antagonist: Tox21 HEK293 Progesterone Receptor (PR) Antagonism Luciferase Follow-Up Assay (AID 2283938).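 Also: curve fitted upward as signal gain over DMSO baseline despite antagonist label.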 An outline of the steps:
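A follow-up to the PR bla screen using HEK293-PR-A-luc cells, multiplexed with cell viability to flag cytotoxicity. Reporter luminescence after 16 h compound exposure was analysed relative to DMSO.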

A short description of experiment [5]: TOX21_PR_LUC_Followup_Antagonist_viability: Viability Assessment in the Tox21 HEK293 Progesterone Receptor (PR) Antagonism Luciferase Follow-Up Assay (AID 2283940). An outline of the steps: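 Multiplexed viability counter-screen: after 5 days in charcoal-stripped-FBS medium, HEK293-PR-A-luc cells are plated, pinned with DMSO-dissolved compounds for 16 h at 37C, and ATP content is quantified luminescently via CellTiter-Glo.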

Experiment [6] is described as follows: TOX21_PR_LUC_Followup_Agonist_viability: Viability Assessment in the Tox21 HEK293 Progesterone Receptor (PR) Agonism Luciferase Follow-Up Assay (AID 2283941).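 Also: loss of signal means cytotoxicity so actives lower viability.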 The essentials:
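Cells were kept 5 days in charcoal-stripped serum medium before plating HEK293-PR-A-luc at 3,000 cells/well. After 5 h they received DMSO-dissolved compound and incubated 16 h at 37C. Viability was taken from CellTiter-Glo ATP luminescence.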

Experiment [7] concerns the target Thyroid hormone receptor alpha (Rattus norvegicus) + Thyroid hormone receptor beta (Rattus norvegicus) (UniProt P18113+P63059). Description: TOX21_TR_LUC_GH3_Antagonist_Followup: Tox21 GH3 Thyroid Hormone Receptor Antagonism Luciferase Follow-Up Assay (AID 2283942). The essentials:
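Confirmatory qHTS, antagonist mode: T3 (1.0 nM final) + test cpd, 15 conc, 92 uM–5nM final, GH3 rat pituitary line, 24 h, 37C. Luc reporter, RLU vs DMSO.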

A short description of experiment [8]: CEETOX_H295R_ESTRONE_noMTC: CeeTox H295R High-throughput Steroidogenesis Assay for Estrone, maximum tolerated concentration (MTC) filtered results only (AID 2283921; active = hit-call score of the fitted dose curve at least 0.9, where 1 is the maximum; inactive = score below 0.9). Particulars: actives raise or lower the signal. An outline of the steps: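 H295R cells prestimulated 48 h with 10 uM forskolin, then exposed 48 h to chemical in 0.1% DMSO; medium estrone measured by HPLC-MS/MS after MTBE extraction and dansyl derivatization, fitted bidirectionally versus DMSO without MTT-based MTC filtering.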

In experiment [9] the target is PGR (gene 5241) (UniProt P06401). Put plainly: TOX21_PR_BLA_Followup_Agonist_ratio: Tox21 HEK293 Progesterone Receptor (PR) Agonism Beta-lactamase Follow-Up Assay, Ratio (AID 2283933). As for the experimental part: TOX21_PR_BLA_Followup is a secondary assay for specificity for the TOX21_PR_BLA_Agonist assay. To differentiate true PR agonists from cytotoxic substances, this follow up assay is multiplexed with a cell viability assay. The compounds were also tested for auto fluorescence that may interfere with the biological target readout resulting in potential false positives and/or negatives. To identify the compounds that stimulate PR signaling, a PR-UAS-bla GripTite cell line i.e. PR-UAS-bla HEK293T (Invitrogen, Carlsbad, CA, USA) containing a beta-lactamase reporter gene under the control of an UAS response element was used to screen Tox21 10K compound library. […] TOX21_PR_BLA_Followup_Agonist_ratio is an assay readout measuring reporter gene via receptor activity and designed using inducible reporter (beta lactamase induction) detected with GAL4 b-lactamase reporter gene. The signal is derived from the ratio of cleaved (ch2) to uncleaved (ch1) reporter gene substrate used as the measure of target activity.Data from the assay component TOX21_PR_BLA_Followup_Agonist_ratio was analyzed into 1 assay endpoint. This assay endpoint, TOX21_PR_BLA_Followup_Agonist_ratio, was analyzed in the positive analysis fitting direction relative to DMSO as the negative control and baseline of activity. […]
PGR (gene 5241), sequence (P06401 whole entry, looked up): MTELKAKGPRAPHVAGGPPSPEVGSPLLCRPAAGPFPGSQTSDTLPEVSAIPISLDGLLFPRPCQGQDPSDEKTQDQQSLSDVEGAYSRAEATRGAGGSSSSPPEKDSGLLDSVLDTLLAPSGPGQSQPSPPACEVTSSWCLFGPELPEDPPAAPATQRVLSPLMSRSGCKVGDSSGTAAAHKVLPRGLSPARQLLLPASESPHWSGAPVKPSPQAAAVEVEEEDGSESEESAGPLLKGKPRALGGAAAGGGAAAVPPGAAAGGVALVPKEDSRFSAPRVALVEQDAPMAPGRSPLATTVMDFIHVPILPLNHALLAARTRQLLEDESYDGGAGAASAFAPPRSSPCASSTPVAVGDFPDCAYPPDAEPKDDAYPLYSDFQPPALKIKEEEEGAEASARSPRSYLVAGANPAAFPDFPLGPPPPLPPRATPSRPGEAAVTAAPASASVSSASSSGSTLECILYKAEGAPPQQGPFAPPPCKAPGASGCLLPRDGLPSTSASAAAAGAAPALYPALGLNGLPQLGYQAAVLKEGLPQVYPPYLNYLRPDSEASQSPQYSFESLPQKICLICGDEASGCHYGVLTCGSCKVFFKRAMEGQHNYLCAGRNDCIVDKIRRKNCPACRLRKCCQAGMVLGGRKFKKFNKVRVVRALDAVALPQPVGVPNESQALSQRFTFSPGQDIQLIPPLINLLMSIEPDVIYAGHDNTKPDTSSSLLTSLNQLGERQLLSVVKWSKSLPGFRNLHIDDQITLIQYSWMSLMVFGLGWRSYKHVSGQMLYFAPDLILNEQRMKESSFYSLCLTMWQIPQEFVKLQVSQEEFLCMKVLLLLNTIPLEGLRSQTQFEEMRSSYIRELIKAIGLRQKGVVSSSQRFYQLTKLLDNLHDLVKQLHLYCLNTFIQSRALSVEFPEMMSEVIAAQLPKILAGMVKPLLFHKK

Experiment [10] has the same target. Description: TOX21_PR_LUC_Followup_Agonist: Tox21 HEK293 Progesterone Receptor (PR) Agonism Luciferase Follow-Up Assay (AID 2283937; active = hit-call score of the fitted dose curve at least 0.9, where 1 is the maximum; inactive = score below 0.9). An outline of the steps:
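Cells: HEK293-PR-A-luc, 3,000/well, 10% charcoal-stripped FBS assay medium. Compound added after 5 h; 16 h, 37C, 0% CO2. ONE-Glo luciferase, luminescence. Positive fit vs DMSO.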

Results filed as inconclusive are left out. Calls of active or inactive are those of the source. The calls were made as follows, unless noted: active = hit-call score of the fitted dose curve at least 0.9, where 1 is the maximum; inconclusive = response in the unintended direction; inactive = score below 0.9.

As for `C=CC1(C)OC(=O)N(c2cc(Cl)cc(Cl)c2)C1=O` (centres undefined), the result (in the experiment with PGR (gene 5241) [1]; in [2]; in [3]; in the experiment with PGR (gene 5241) [4]; in experiment [5]; in [6]) was inactive.
A word on the AC50: it is the concentration giving half of the maximal activity seen. With `COC(=O)N(OC)c1ccccc1COc1ccn(-c2ccc(Cl)cc2)n1`, the AC50 is 7.24 µM (active) with PGR (gene 5241) [1], 13.6 µM (active) with PGR (gene 5241) [4] and 1.09 µM (active) in experiment [7]. Further, the compound was classed as inactive in experiment [2], in experiment [3], in experiment [5] and in experiment [6].
As for `COC(=O)c1ccccc1C(=O)OC`, in [8], the call was inactive.
For the compound `CCc1nn(C)c(C(=O)NCc2ccc(C(C)(C)C)cc2)c1Cl`, the result in experiment [7] was inactive.
For `OC(c1ccc(Cl)cc1)(c1cncnc1)c1ccccc1Cl` (centres undefined), the half-maximal activity concentration (AC50) in experiment [8] was 13.9 µM (active).
For `CO/C=C(/C(=O)OC)c1ccccc1Oc1cc(Oc2ccccc2C#N)ncn1`, in experiment [7], the concentration at half-maximal activity (AC50) is 3.91 µM (active).
For the compound `COc1ccc(C(c2ccc(OC)cc2)C(Cl)(Cl)Cl)cc1`, the AC50 with PGR (gene 5241) [1] was 6.48 µM (active); in the experiment with PGR (gene 5241) [4], 15.2 µM (active). The compound was classed as inactive in experiment [2], in experiment [3] and in experiment [5].
As for `N#CC(CCc1ccc(Cl)cc1)(Cn1cncn1)c1ccccc1` (centres undefined), the outcome (with PGR (gene 5241) [9]; in experiment [2]; in experiment [3]; in the experiment with PGR (gene 5241) [10]; in experiment [5]; in experiment [6]) was inactive. For the same compound, the AC50 with PGR (gene 5241) [1] is 17.8 µM (active); with PGR (gene 5241) [4], 22.5 µM (active).
Regarding `CCCCOC(=O)c1ccccc1C(=O)OCCCC`, in [8], the call was inactive.
`CON(C)C(=O)Nc1ccc(Cl)c(Cl)c1`: the outcome (in the experiment with PGR (gene 5241) [1]; in [2]; in [3]; in experiment [5]; in experiment [6]) was inactive.
Consider `CN(C)C(=S)SSC(=S)N(C)C`, for which the half-maximal activity concentration (AC50) in experiment [7] is 24.3 µM (active).
For `CCOP(=S)(OCC)SCn1c(=O)oc2cc(Cl)ccc21`, the AC50 is 24.9 µM (active) with PGR (gene 5241) [1] and 32.8 µM (active) with PGR (gene 5241) [4]. Further, the compound was classed as inactive in experiment [2], in experiment [3] and in experiment [5].
Turning to `CCCCNC(=O)n1c(NC(=O)OC)nc2ccccc21`, the outcome in [7] was inactive.
Turning to `CCCCC(CC)COC(=O)c1ccccc1C(=O)OCC(CC)CCCC` (centres undefined), the result in experiment [8] was inactive.

Source of the values: PubChem BioAssay (EPA / NIEHS).
